Screening data as filed in PubChem BioAssay.
GBA mod: alters purified human glucocerebrosidase activity; Potency, µM; 1.1% of 48,000 active; purified enzyme, resorufin glucoside fluorescence (screen aimed at inhibitors), 20 min; P04062; in the data active means potency below about 15 µM; inconclusive means mostly about 16 µM to 33 µM;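 further: potency means the concentration at half of the fitted maximal effect; the screen sought inhibitors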
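Wild-type enzyme at 0.2 nM final in 50mM citric acid/KH2PO4, 10mM sodium taurocholate, 0.01% tween-20, pH 5.9, with resorufin beta-D-glucopyranoside at 30 uM final. Compounds titrated, 20 min at RT, red fluorescence read; AC50 from titration.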
UbGFP stabilizer: inhibits proteasome, raising ubiquitin-GFP reporter fluorescence; Potency, µM (titrated, usually from 45.9 µM), inactives show at the top dose activation (GFP accumulation), hits mostly activators; 67,000 tested, under 10 active; Ubiquitin-GFP reporter cells, proteasome inhibition, GFP fluorescence; response scale: untreated = 0%, 10 µM MG-132 = 100%; active means well fitted activation curve with a large enough effect, not every such curve was filed as active; inconclusive means small, poorly fitted or top-dose-only effect, or another doubt; inactive means no such curve, though single readings can be large or run the other way; further: potency means the concentration at half of the fitted maximal effect
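Reporter cells (U2OS, ubiquitin-G76V-GFP fusion) are plated overnight, then treated 4 hr at 37 °C with compound titrations from 46 uM down to 2.9 nM. Activity is scaled against untreated cells and 10 uM MG-132.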
GFP derepression: derepresses silenced GFP locus in mouse C127i cells. 0.09% of 68,000 active. Potency, µM (series often up to 46.1 µM), inactives show at the top dose GFP derepression (activation). mouse C127i GFP locus derepression, cytometry, 30 h. AID 597; further: % of control where 0% means no effect
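Locus derepression in mouse mammary C127i cells whose integrated CMV-GFP reporter is normally silent; GFP expression after 30 h compound treatment was quantified by counting fluorescent cells.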
USP2a inh: blocks human ubiquitin-specific protease USP2a. USP2a enzymatic assay, qHTS inhibition. 0.1% of 60,000 active. O75604. Potency, µM (doses to about 38.3 µM), for the others: at the highest dose activity change, negative = inhibition, hits mostly inhibitors; further: potency means the concentration at half of the fitted maximal effect; nearly all actives have a fitted effect of over 60% in size
Target sequence (O75604 whole entry, looked up): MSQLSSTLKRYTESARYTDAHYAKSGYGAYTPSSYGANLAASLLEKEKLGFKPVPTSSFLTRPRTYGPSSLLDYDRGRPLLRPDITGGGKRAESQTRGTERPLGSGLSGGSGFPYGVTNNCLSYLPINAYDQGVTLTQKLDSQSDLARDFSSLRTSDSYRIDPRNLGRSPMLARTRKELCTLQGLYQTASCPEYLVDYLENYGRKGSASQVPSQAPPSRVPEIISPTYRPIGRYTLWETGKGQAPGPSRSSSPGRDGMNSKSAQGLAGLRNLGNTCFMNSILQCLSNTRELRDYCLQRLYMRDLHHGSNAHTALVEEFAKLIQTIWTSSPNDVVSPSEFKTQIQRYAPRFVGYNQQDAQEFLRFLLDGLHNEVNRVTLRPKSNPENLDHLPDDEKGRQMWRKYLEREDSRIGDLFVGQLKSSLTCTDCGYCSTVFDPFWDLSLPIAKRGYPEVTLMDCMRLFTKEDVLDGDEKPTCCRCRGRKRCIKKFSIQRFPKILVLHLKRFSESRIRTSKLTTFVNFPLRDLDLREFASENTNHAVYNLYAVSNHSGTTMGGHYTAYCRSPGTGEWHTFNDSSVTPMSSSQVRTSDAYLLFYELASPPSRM
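USP2 core (20 nM final) was preincubated with compound for 30 min at RT in 20 mM Tris-HCl pH 8.0, 2 mM CaCl2, 2 mM beta-mercaptoethanol; Ub-PLA2 (20 nM) plus NBD C6-HPC (20 uM) then added, fluorescence read after 2.5 h.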
HBB splice mod: alters splicing of the hemoglobin beta chain. HBB splicing reporter cell assay, activation; EGFP reporter with mutant IVS2-654 intron; response scale: normalised to 500 nM splice-correcting PNA. Potency, µM (highest dose often 46.1 µM), inactives show top-dose activation, actives largely listed as activators. 0.06% of 65,000 active. AID 925; further: potency means the concentration at half of the fitted maximal effect; 0% is about no effect
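Compounds were applied for 2 days to HeLa EGFP-654 cells, 500/well in Optimem with 2% FCS. The reporter's EGFP is disrupted by mis-splicing of beta-globin intron IVS2-654. Readout: summed well GFP fluorescence from 488 nm laser scanning; reference was 500 nM antisense […] 654 PNA.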
* hit, by the source's call; i = inactive; ? = inconclusive; nt = no result shown; [ ] = another dose, or the depositor's remark. The entries come from a sample that favours hits as a whole. Unless noted, the call rests on the fitted dose curve; in most records, active means well fitted curve in the direction sought with a large enough effect; inconclusive means small, poorly fitted or top-dose-only effect, or another doubt; inactive means no such curve, though single readings can be large; an effect the other way counts as inactive or inconclusive.

SMILES	GBA mod	UbGFP stabilizer	GFP derepression	USP2a inh	HBB splice mod
CN(C(=O)C1CCN(S(=O)(=O)c2cccs2)CC1)C1CCCCC1	13*	-1%	-1%	-1%	2%
COc1ccc(N2CCN(Cc3nc(N)nc(Nc4ccccc4OC)n3)CC2)cc1	3.9*	2%	0%	24%	2%[57.5 µM]
COc1ccccc1CN1CCCC2(CCN(C(=O)c3ccncc3)CC2)C1	nt	-9%	-2%[9.22 µM]	27%	-1%
O=c1c2ccccc2[nH]c(=S)n1C1CCCCC1	14*	2%	4%	5%	-2%
COC(=O)c1cc2c(cc1Cl)SC(=NCCCN1CCOCC1)NS2(=O)=O	8.3*	1%	-1%	3%	-5%
CCCC(C(=O)NCc1ccco1)N(C(=O)CNS(=O)(=O)c1ccccc1)c1ccccc1OC (configuration not stated)	15*	5%	0%	0%	nt
O=C1CCCC/C1=C\Nc1ccc(O)cc1	>77	-4%	2%	-10%	1%
CC1CC=C2C(C#N)=C(N)C(C#N)(C#N)C(c3cccs3)C2C1 (configuration not stated)	11*	0%	-1%	nt	-1%[57.5 µM]
CN(C(=O)COC(=O)C1CCN(S(=O)(=O)c2cccs2)CC1)C1CCS(=O)(=O)C1 (configuration not stated)	>77	-2%	4%	0%	4%
COc1cccc([C@H]2Oc3ccc(OC)cc3/C(=N\OC[C@@H](O)[C@@H]3O[C@@H]4OC(C)(C)O[C@@H]4[C@H]3O)[C@@H]2O)c1	nt	nt	nt	nt	1%[9.22 µM]
Cc1ccc(-c2nnc3n2N=C(c2ccccc2)CS3)cc1	nt	15%	nt	nt	1%
COc1ccc(OC2C=CC(c3ccccc3)OC2CO)cc1 (configuration not stated)	nt	nt	nt	nt	-1%[9.22 µM]
Cc1ccnc(NC(=O)c2cc(S(=O)(=O)N3CCCCC3)ccc2Cl)c1	>77	-5%	0%	22%	nt
CC1CN(S(=O)(=O)c2ccc(NC(=O)c3cc(-c4ccccc4O)n[nH]3)cc2)CC(C)O1 (configuration not stated)	7.6*	-3%	0%	38%	10%[0.369 µM]
C[C@@]1(C(NS(=O)(=O)c2cccc3cccnc23)c2ccc(-c3ccccc3)cc2)C[C@H]1C1CCCCC1 (some centres not stated)	nt	nt	nt	nt	4%
Cc1noc(C)c1S(=O)(=O)Nc1ccc(C(=O)NC2CCCCC2)cc1	4.1*	-3%	6%	-4%	-1%
O=C(N/N=C1/C[C@@H](O)[C@@H](O)[C@@H]2[C@@H]3C(=O)N(C[C@@H]4CCCO4)C(=O)[C@H]3CC[C@H]12)OCc1ccccc1	nt	nt	nt	nt	2%[9.22 µM]
COc1ccc(C2CC(C(F)(F)F)n3nc(CO)c(Cl)c3N2)cc1OC (configuration not stated)	5.9*	3%	-1%	-3%	-1%
Cn1c(=O)[nH]c(=O)c2c1nc(N1CCCCC1)n2CC(O)CN1CCCCC1 (configuration not stated)	>77	-1%	-1%	14%	nt
O=C(Nc1cccc2cccnc12)c1ccc(Br)o1	?	3%	0%	-1%	-1%
Cc1ccc(N(C(=O)Cn2nnc(-c3ccc(C)o3)n2)C(C(=O)NC2CCCC2)c2ccco2)cc1 (configuration not stated)	>77	0%	-2%	nt	0%[57.5 µM]
CCCc1ccc(S(=O)(=O)NCCc2ccncc2)cc1	7.1*	11%	0%	5%	-1%
Cc1c(Cl)cccc1N1C(=O)c2ccccc2C1=O	nt	-13%	0%	0%	0%
CC(C)c1ccc(NC(=O)C2CC(=O)N=C(N)S2)cc1 (configuration not stated)	3.8*	14%	2%	4%	0%
COc1ccc(-c2ccc(-c3noc(-c4ccccc4OC)n3)c(OC)n2)cc1	12*	12%	?	36%	0%[57.5 µM]
SMILES	GBA mod	UbGFP stabilizer	GFP derepression	USP2a inh	HBB splice mod
O=c1[nH]c(CN2CCN(C/C=C/c3ccccc3)CC2)nc2ccccc12	>77	2%	0%	20%	6%
C[N+](C)(C)c1cc2c(nn1)Nc1ccccc1S2	nt	-6%[9.17 µM]	3%[9.22 µM]	nt	6%[9.22 µM]
COC(=O)c1ccc(CSc2nc3c(c(=O)n2-c2ccc(Br)cc2)SCC3)o1	4.9*	3%	2%	42%	0%
O=[N+]([O-])c1ccc2c(c1)c(S(=O)(=O)O)cc1nonc12	nt	-4%[9.17 µM]	6%[9.22 µM]	nt	0%[9.22 µM]
CN1CCCN(C(=O)Cc2c(Cl)cccc2Cl)c2nc3ccccc3nc21	>77	-5%	4%	-4%	10µM*
N#CC1=C(SCC(=O)c2ccc(Cl)cc2)NC2=C(C(=O)CCC2)C1c1ccco1 (configuration not stated)	nt	nt	10µM*	nt	nt
CCCCNc1cc(C)nc(NCc2ccccc2)n1	6.3*	15%	-2%	10%	-1%
COc1cc(C)cc(OC)c1/C=C\C(=O)O	nt	-3%[9.17 µM]	2%[9.22 µM]	nt	0%[9.22 µM]
Cc1ccc(NC(=O)CCn2cnc3ccccc3c2=O)cc1Cl	6.5*	-4%	3%	-2%	4%
Fc1cc(Br)ccc1Nc1nc2ccccc2n2nnnc12	nt	1%	22%	nt	8%
COc1cccc(N2CCN(Cc3nc(N)nc(Nc4ccccc4)n3)CC2)c1	2.9*	-3%	-2%	24%	-2%[57.5 µM]
O=C(O)c1cc(NCc2ccccc2C(F)(F)F)ccc1N1CCOCC1	13*	3%	-2%	9%	0%[57.5 µM]
COc1ccccc1NC(=O)c1ccc(NS(=O)(=O)c2c(C)noc2C)cc1	i	17%	4%	0%	0%
COc1nc(-c2ccc(C)cc2)ccc1-c1noc(-c2ccco2)n1	nt	-12%	4%	31%	2%
CCCc1ccc(Oc2c(-c3ccc(O)c(C)c3O)n[nH]c2C)cc1	nt	-6%	4%	16µM*	1%
Cc1ccc(NC(=O)C2CC=CCC2C(=O)N2CCCCC2)cc1 (configuration not stated)	>77	-3%	2%	-4%	-3%
CCN1C(=S)SC(=O)C1=C1C=C(C)N(Cc2ccco2)C(C)=C1	?	-8%	8%	16%	13µM*
CCc1ccc(CNc2ccc(N3CCN(C(C)=O)CC3)cc2)cc1	12*	-3%	2%	22%	-1%
COc1cccc(CCc2ccccc2OCC[C@@H]2C[C@@H](O)CN2C)c1	nt	nt	nt	nt	-1%
COc1ccc(C(=O)N2CCC3(CCN(Cc4ccccc4OC)CC3)CC2)cc1	nt	-11%	5%[9.22 µM]	33%	1%
CC(C)Oc1cccc(C(=O)Nc2ccc(NC(=O)c3ccco3)cc2)c1	11*	-1%	5%	26%	0%[57.5 µM]
CC(=O)N1CCN(c2ccc(NCc3ccc(C)cc3)cc2)CC1	12*	1%	-3%	7%	nt
NC(=O)c1ccc[n+]([C@@H]2OC(COP(=O)([O-])OP(=O)(O)OCC3OC(n4cnc5c(N)ncnc54)C(OP(=O)(O)O)C3O)C(O)C2O)c1 (some centres not stated)	nt	nt	nt	-7%	nt
COc1ccc(OCCn2c(=N)n(CCO)c3ccccc32)cc1	4.3*	-2%	-1%	3%	0%[57.5 µM]
CCOc1ccc(NC(=O)c2ccncc2)cc1	i	11%	-3%	2%	0%
N#Cc1ccccc1NC(=O)c1ccccc1OCC(=O)Nc1ccc2c(c1)oc1ccccc12	11*	3%	-2%	39%	-1%
CC1CCCCN1c1nc(-c2ccncc2)nc2ccccc12 (configuration not stated)	i	2%	3%	10µM*	2%[1.84 µM]
